Bioassay records deposited in PubChem BioAssay by several laboratories.
m-calpain inh – inhibitors of pig calpain II, primary screen, biochemical, fluorogenic peptide substrate, 1536-well | purified calpain II, 30 min | inhibition, % at 16 µM | hit rate 0.37% among 220,000;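 active means inhibition above about 50%, limit read from the data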
ROMK mod – ROMK potassium channel modulators, primary screen, cell-based, thallium flux, MLSMR library | ATP-sensitive inward rectifier potassium channel 1 (Homo sapiens), P48048 | Tet-inducible ROMK, thallium flux fluorescence; actives lie on both sides | B-score at 10 µM | hit rate 2% among 130,000;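 active means signal ratio slope over the read window, or its plate-corrected B-score, at least 3 SD from the plate mean, either direction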;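 further: B-score of the F/F0 ratio slope over 7 to 12 s after thallium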
Target sequence (P48048 whole entry, looked up): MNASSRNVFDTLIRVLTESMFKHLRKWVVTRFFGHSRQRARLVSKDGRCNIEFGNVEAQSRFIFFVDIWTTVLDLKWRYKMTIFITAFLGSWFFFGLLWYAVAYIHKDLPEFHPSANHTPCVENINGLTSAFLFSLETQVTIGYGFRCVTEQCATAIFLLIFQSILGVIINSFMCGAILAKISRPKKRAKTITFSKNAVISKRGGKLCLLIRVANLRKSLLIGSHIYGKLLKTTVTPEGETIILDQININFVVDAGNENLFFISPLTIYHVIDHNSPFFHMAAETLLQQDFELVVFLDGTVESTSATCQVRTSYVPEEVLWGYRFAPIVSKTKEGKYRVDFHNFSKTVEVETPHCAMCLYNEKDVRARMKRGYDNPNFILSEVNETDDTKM
KCC2 mod – KCC2 cotransporter modulators, thallium flux, primary screen, cell-based, HEK293 KCC2, FluoZin-2 fluorescence, MLSMR; KCC2 cells, thallium flux FluoZin-2 fluorescence; B-score of Tl+ flux slope (higher = more flux/activation; lower = inhibition) at 10 µM; hit rate 2.2% among 190,000; Solute carrier family 12 member 5 (Homo sapiens), Q9H2X9;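 active means thallium flux slope and its plate-corrected score both differing from the plate sample mean at a set confidence after two filtering rounds, in either direction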;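 further: slope of fluorescence scaled to starting intensity during 10 to 20 s after thallium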
WT yeast gro inh – growth inhibition of WT strain, primary screen, mitochondrial fusion inhibitor project, WT and mutant strains, chemical genetic. mitochondrial fusion phenotypic screen. inhibition, % at 10 µM. hit rate 2.1% among 190,000; in the data active means inhibition above about 58%; tested in S. cerevisiae
L major viab – Leishmania major promastigote growth inhibition, primary screen | hit rate 9% among 200,000 | Leishmania major promastigotes, resazurin fluorescence viability | inhibition, % at 10 µM; in the data active means inhibition above about 50%;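 further: promastigotes grown with compound for 44 hours at 28 °C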
A number is an active result; – = inactive; · = no result shown. Compounds with a hit are over-represented: about 12% of the library has one in this group of screens.

SMILES | m-calpain inh | ROMK mod | KCC2 mod | WT yeast gro inh | L major viab
O=S(=O)(Nc1nc2ccccc2nc1-[n+]1ccccc1)c1ccc(Cl)cc1 | – | · | – | – | 56
O=C1Cc2ccccc2Sc2cc(OCCCN3CCCCC3)ccc21 | – | · | – | – | 100
O=C(NC1CCCCC1)c1sc(N2CCOCC2)nc1-c1ccccc1 | – | · | – | – | 88.1
CCOc1ccc(N2C(=O)CC(N3CCN(c4ccccc4F)CC3)C2=O)cc1 (stereo not drawn) | – | · | – | – | –
COc1ccc(CNC(=O)CSc2nc3cccnc3s2)cc1 | – | · | · | · | ·
CC1CC(C)(C)NC(=S)N1CCCC(=O)N1CCN(c2ccc(F)cc2)CC1 (stereo not drawn) | – | – | – | – | 82.5
CCCCn1c(NS(=O)(=O)c2ccccc2)c(S(=O)(=O)c2ccc(C)cc2)c2nc3ccccc3nc21 | – | · | -7.11 | – | 50.8
CC1=C(CC(=O)c2ccccc2)C(=O)c2ccccc2C1=O | – | · | – | – | 94.0
Cc1cccc(Nc2ccncc2S(=O)(=O)NC(=O)NC(C)C)c1 | – | · | – | – | ·
CN1C=CC=C/C1=C1\SC(=S)N(N)C1=O | – | – | – | – | –
CSc1ccccc1NC(=O)CN(c1cccc(C)c1)S(C)(=O)=O | – | · | – | – | –
CCn1c(CSc2ncccn2)nnc1SCC(=O)N1CCCCC1 | – | – | – | – | –
CCCS(=O)(=O)N1CCN=C1SCc1cccnc1 | – | – | – | – | –
O=C(CSc1nnc(-c2ccccn2)n1Cc1ccco1)c1ccccc1 | – | – | · | – | –
c1ccc(N2CCN(c3ccccc3)C2c2cccnc2)cc1 | – | · | – | – | 92
O=C(Nc1nc(-c2ccccn2)cs1)c1ccc2c(c1)OCCO2 | – | · | – | 68.5 | 98.8
N#Cc1c(-n2cccc2C=O)sc2c1CCCC2 | – | – | – | – | 52
O=C(CCCCCn1c(=S)[nH]c2cc3c(cc2c1=O)OCO3)N1CCN(C(=O)c2ccco2)CC1 | – | · | – | 69 | –
COc1ccc(N(CC(=O)Nc2cccc(SC)c2)S(C)(=O)=O)cc1Cl | – | · | – | – | –
Cc1ccc2nc(-c3ccccc3Cl)cc(C(=O)Nc3cc(C)on3)c2c1 | – | · | – | – | 55.1
CNC(=S)NNC(=O)c1cc(C(C)(C)C)nn1Cc1ccc(F)cc1 | – | · | – | · | ·
COc1cccc(NC(=S)N(CCc2c(C)[nH]c3ccc(C)cc23)Cc2cccs2)c1 | – | – | – | – | 78
O=C(c1ccc2c(c1)N(Cc1ccccc1F)C(=O)c1ccccc1S2)N1CCOCC1 | – | · | – | · | ·
COc1ccc(-c2csc(N=C(N)N)n2)cc1 | – | – | – | – | 60
N#CC1=C(N)OC2=C(CC/C2=C\c2ccccc2)C1c1ccccc1 (stereo not drawn) | – | · | · | – | 101
SMILES | m-calpain inh | ROMK mod | KCC2 mod | WT yeast gro inh | L major viab
Cc1ccc(NC(=O)N2CCc3ccccc32)cc1 | – | – | – | – | –
CN1CCN(c2ccc(NC(=O)c3cccc(OCc4ccccc4)c3)cc2)CC1 | – | – | – | – | 100.3
COc1cccc(C2c3[nH]c4ccccc4c3CCN2Cc2cccn2-c2ncccn2)c1 (stereo not drawn) | – | – | – | – | –
Cc1nnc(SCCN2CCOCC2)c2nn(-c3ccccc3F)c(C)c12 | – | – | – | – | 53
CCOC(=O)c1ccc(NC(=O)N2CCN(Cc3cccc(F)c3)CC2)cc1 | – | · | -2.97 | – | –
COc1ccc(/C=C(/CC(=O)NCc2ccc(Cl)cc2)c2nc3ccccc3s2)cc1 | – | – | – | – | –
CCOC(=O)C(=O)NNc1ccc(C)cc1 | – | · | – | 61.7 | –
O=C(c1ccc(-c2ccc([N+](=O)[O-])cc2Cl)o1)N1CCOCC1 | – | – | – | – | –
N#CCCN(C(=O)COc1ccc(F)cc1Br)c1ccccc1F | – | – | – | – | –
COCC(=O)N1CCCC(C(=O)c2ccc3c4c(cccc24)CC3)C1 (stereo not drawn) | – | · | – | – | –
O=C(NCCc1ccccc1)C1CCC(CNc2c(N3CCCCC3)c(=O)c2=O)CC1 (stereo not drawn) | – | – | – | – | –
CCn1c(C(=O)N2CCCC(C(=O)NCCCc3ccccc3)C2)cc2sccc21 (stereo not drawn) | – | · | · | – | 99
CCOc1cc(CNc2ccc3cn[nH]c3c2)ccc1OC | – | – | – | – | 79.0
C=CCOC(=O)C1=C(C)NC(=O)NC1c1ccc(OC(=O)c2ccco2)c(OC)c1 (stereo not drawn) | – | – | -3.3 | – | –
CCCCCOc1ccc(CSCCNC(=S)Nc2ccccc2)cc1 | – | – | – | 68 | 53
COc1cc2c(C(=O)N3CCN(c4ccccc4C)CC3)c(C)oc2cc1Br | – | · | – | – | –
O=S(=O)([N-]c1nc2ccccc2nc1-[n+]1ccccc1)c1ccc(F)cc1 | – | – | – | – | –
O=C(CSCc1ccccc1Cl)NNC(=S)Nc1ccccc1 | – | – | · | – | –
CC(Oc1ccc(Cl)cc1Cl)c1ccnc2nc(N3CCOCC3)nn12 (stereo not drawn) | – | – | – | 75 | –
Cc1nc(N)c(Cc2ccccc2F)c(N)n1 | – | – | – | – | –
O=C(NC1CC1)C1=C[C@@H](c2ccc(Br)cc2)C[C@@H](OCc2ccc(CO)cc2)O1 | – | · | – | · | ·
COC(=O)c1cc(-c2ccc(Cl)cc2Cl)n[nH]1 | – | – | – | – | –
COC(=O)C(Oc1ccc2c(-c3ccc(OC)cc3)cc(=O)oc2c1)c1ccccc1 (stereo not drawn) | – | · | – | – | –
CCCCOc1ccc(CCC(=O)N/N=C/c2ccco2)cc1 | – | · | – | · | ·
CSc1ccc(CN2CCN(CC=C(C)C)C(CCO)C2)cc1 (stereo not drawn) | – | – | – | – | 64.6
SMILES | m-calpain inh | ROMK mod | KCC2 mod | WT yeast gro inh | L major viab
NC(=O)CSc1nnc(-c2cccc(S(=O)(=O)N3CCCCC3)c2)o1 | – | · | – | · | ·
Cc1nc(C)c(C(=O)NNS(=O)(=O)c2ccc([N+](=O)[O-])cc2)s1 | – | · | – | – | –
CC(C)OCCCN1C=C2C(=O)C(C)(OC(=O)CCc3ccccc3)C(=O)C=C2C=C1c1ccc(C#N)cc1 (stereo not drawn) | – | · | – | · | ·
COc1ccccc1NC(=O)COC(=O)Cc1c[nH]c2ccccc12 | – | – | – | – | –
O=C(NN=C1c2ccccc2-c2ccccc21)c1cccc(Br)c1 | – | · | 59.8 | – | 89.4
CCC(c1nnc(SCC(=O)Nc2cccnc2Cl)n1-c1ccccc1)N(C)C (stereo not drawn) | – | – | – | – | –
CCOC(=O)C1=C(C)N=c2s/c(=C\c3ccc(OC(C)=O)cc3)c(=O)n2C1/C=C/c1ccccc1 (stereo not drawn) | – | – | – | – | 100
O=C(Nc1nnc(-c2ccc(Cl)s2)o1)C1CC1 | – | – | – | – | 61
CCOC(=O)NC(=O)/C(C#N)=C\NNc1ncc(C(F)(F)F)cc1Cl | – | – | – | – | –
CCN1CC(C)C(O)(c2ccccc2)CC1C (stereo not drawn) | – | – | · | – | 79
CCOC(=O)NC(=O)/C(C=Nc1ccc(Cl)cc1)=C(\C)O | – | – | – | – | –
